# Source: PubChem BioAssay (Fisher Drug Discovery Resource Center)
# hcGAS inh = inhibitors of human cGAS; Q8N884; inhibition, % at 12.5 µM; recombinant h-cGAS, ATP depletion, Kinase-Glo luminescence; 0.081% of 290,000 active;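 note: 0% = vehicle reaction and 100% = reaction without DNA for no activity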
# NPYLR7 ag = mosquito NPYLR7 agonism; HEK293T NPYLR7/Galpha15, GCaMP6s calcium fluorescence; 0.15% of 270,000 active; activation, % at 10 µM; in the data active = activation above about 40%;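 note: 0% = vehicle and 100% = reference agonist at the receptor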
# mcGAS inh = blocks mouse cGAS activity | recombinant cGAS, Kinase-Glo ATP depletion luminescence | 0.15% of 160,000 active | Q8C6L5 | inhibition, % at 12.5 µM;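 note: 0% = negative control wells and 100% = reference inhibitor with no enzyme activity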
# Target sequence (Q8C6L5 whole entry, looked up): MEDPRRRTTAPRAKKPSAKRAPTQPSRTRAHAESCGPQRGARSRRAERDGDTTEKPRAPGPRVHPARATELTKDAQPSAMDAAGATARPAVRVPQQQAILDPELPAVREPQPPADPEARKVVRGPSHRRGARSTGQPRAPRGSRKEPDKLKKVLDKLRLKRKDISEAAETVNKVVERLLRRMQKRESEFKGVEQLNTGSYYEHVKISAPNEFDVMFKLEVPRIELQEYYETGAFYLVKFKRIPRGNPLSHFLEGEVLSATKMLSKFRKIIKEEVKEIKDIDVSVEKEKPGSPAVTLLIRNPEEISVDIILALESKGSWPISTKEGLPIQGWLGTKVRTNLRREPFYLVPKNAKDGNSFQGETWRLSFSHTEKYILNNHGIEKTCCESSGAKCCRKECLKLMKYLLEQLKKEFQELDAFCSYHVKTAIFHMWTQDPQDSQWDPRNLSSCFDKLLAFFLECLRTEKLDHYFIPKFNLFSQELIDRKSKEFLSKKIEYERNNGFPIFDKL
# The depositor's hits bear a star; nt = no result given; + = active, no number. An excerpt weighted towards active compounds, which were near 0.3% of everything screened. Cut-off read from the data, not from the text of the source, unless noted: active = inhibition above about 40%; inactive = the rest.
SMILES,hcGAS inh,NPYLR7 ag,mcGAS inh
CC(=O)Oc1cc2oc(=O)c(Cl)c(C)c2cc1Cl,72*,-1,29
CCOc1cc(/C=C2/Oc3cc(O)ccc3C2=O)cc(Cl)c1OCC(=O)N(C)C,-5,150*,nt
CCN1CCc2c(sc(NC(=O)C3=COCCO3)c2-c2nc3ccccc3s2)C1,39,60*,nt
O=C(C1CCCC1)N1CCN(Cc2ccc(-c3noc(-c4cccc(Cl)c4)n3)cc2)CC1,-6,7,-6
O=C(Cc1ccccc1Br)NCCc1cscn1,-19,7,nt
O=C(C1CC1)N(CC(=O)N1CCc2sccc2C1COc1ccc(Cl)cc1)Cc1ccco1 (configuration not stated),-5,-2,-5
CCCc1cc(=O)n2[nH]c(COC)c(-c3ccc(C)cc3)c2n1,-5,-17,nt
C(=Cc1ccccc1)C=NNc1ncnc2ccccc12,-6,161*,nt
CCN(CC)c1ccc2cc(C(N)=O)c(=NCc3ccccc3)oc2c1,1,-3,nt
CCc1cccc2c(C(CC(=O)NCCCN3CCOCC3)c3ccc(OC)c(OC)c3)c[nH]c12 (configuration not stated),-12,nt,68*
COc1ccc2nc3cc(Cl)ccc3c(Nc3cc(CN4CCCC4)c(O)c(CN4CCCC4)c3)c2n1,45*,3,nt
O=c1c2c(nc(SCc3ccccc3)n1Cc1ccccc1)CCS2,-6,3,-6
O=C(c1csc2nc(-c3cccc(C(F)(F)F)c3)cn12)N1CCCC1c1nccs1 (configuration not stated),-7,4,-12
Cc1[nH]n2c(=O)c(C#N)c(-c3ccccc3)nc2c1-c1ccccc1,54*,-5,nt
CCOc1cc(/C=C2/NC(=S)NC2=O)cc(Br)c1O,4,52*,5
COc1cc(C(=O)C=Cc2ccc(C#N)cc2)ccc1O,-10,1,64*
Cc1ccc2ncn(C3CCN(C(=O)CCCc4ccccc4)CC3)c2c1,-3,-6,-5
COc1ccc(C(=O)Oc2coc(CSc3nc(C)cc(C)n3)cc2=O)cc1,-4,-14,-6
Cc1cc(O)c(C=O)c2c1C(=O)Oc1c(C)c(O)c3c(c1O2)C(O)OC3=O (configuration not stated),42*,-8,nt
COc1c(Cl)cccc1NCc1csc(C)n1,0,5,-4
O=[N+]([O-])c1cccc(S(=O)(=O)N2CCCN(c3nc4ccccc4nc3-c3ccccc3)CC2)c1,-4,27,nt
O=C(O)C1(C(=O)O)CCC1.[NH2-].[NH2-].[Pt+2],0,2,-4
O=C1CC(c2ccccc2)CC2=Nc3ccccc3NC(c3ccccc3)C12 (configuration not stated),0,2,-6
CC(C)C(C(=O)O)N1C(=O)/C(=C/c2ccc(N(C)C)cc2)SC1=S (configuration not stated),-3,54*,-7
COc1ccc(-n2ccnc2-c2cccc(OC)c2OC)cn1,-4,0,0
SMILES,hcGAS inh,NPYLR7 ag,mcGAS inh
N#CC(=Cc1c[nH]c2ccccc12)C(N)=S,6,18,nt
O=C1/C(=C/c2csnn2)CCOc2cc(Br)ccc21,-6,13,53*
Cn1nc(-c2ccc(F)cc2)nc2c(=O)n(C)c(=O)nc1-2,26,2,67*
C=CCN1C(=O)C(Cc2ccc(OC)cc2)S/C1=N\N=C/c1ccco1 (configuration not stated),-5,2,-6
CCc1ccc2sc3nc(=O)c(C#N)c(C)n3c2c1,-6,4,nt
COc1ccc2oc(=O)c(-c3nnc(Nc4cc(Cl)ccc4OC)s3)cc2c1,-10,56*,-4
CCOC(=O)N1CCN(c2ccc(/C=C(\C#N)c3nc4ccccc4n3C)o2)CC1,-21,342*,nt
N#CC(C#N)=C1C=C2CC(=NCc3ccccc3)CCC2CC1 (configuration not stated),-4,36,nt
CC(=O)Oc1cc2c(c(C)c1OC(C)=O)CC=C1[C@@]2(C)CC[C@@]2(C)C3C[C@](C)(C(=O)O)CC[C@]3(C)CC[C@]12C (some centres not stated),-2,-6,nt
Cc1csc(NC(=O)CCc2nc(Cc3ccccc3)no2)n1,-14,10,nt
C/C=C(\C)C(=O)Nc1sc(CCC)cc1C(=O)OCC,-9,10,-7
O=c1oc2c(Br)c(O)c(Br)cc2s1,41*,-3,76*
CCCCc1nn2c(N)c(C=C3C=CC(=O)C(OCC)=C3)c(=O)nc2s1,-2,39,nt
CC1CN(c2cc(Oc3cccc(F)c3)ncn2)CCN1C(=O)c1cccc([N+](=O)[O-])c1 (configuration not stated),-4,7,-3
CCN1CCc2c(sc(NC(C)=O)c2-c2nc3ccccc3s2)C1,73*,5,94*
Cc1ccccc1CNc1ncnc2c1ncn2C1OC(CO)C(O)C1O (configuration not stated),-10,78*,-6
Cc1nc(SCCO)c2c3c(sc2n1)CCCC3,-5,-1,7
CCCc1[nH]n(-c2ccc(Cl)c(Cl)c2)c(=O)c1/C=C1\NC(=O)N(Cc2ccc(C)cc2)C1=O,-2,56*,-9
O=C(NCc1cccc(C(F)(F)F)c1)c1csc(CSc2nnc(-c3ccncc3)n2-c2cccc(C(F)(F)F)c2)n1,-1,-8,1
N#CC(=Cc1ccc(C#N)cc1)c1nnc2n1CCCCC2,-4,-6,44*
O=[N+]([O-])c1cccc(C=Nn2cnc3ccccc32)c1,1,-4,-2
O=C1C(Cl)=C(N2CCOCC2)C(=O)N1c1ccc(Cl)c(Cl)c1,-2,22,50*
COc1ccc(/C=C2/SC(=S)N(CC(=O)O)C2=O)cc1OC,-2,-2,-3
O=C1c2ccccc2NC(c2ccco2)N1CC(F)(F)F (configuration not stated),1,2,nt
COc1ccc(C=C(C#N)C(=O)c2ccc(OC)cc2)cc1,3,1,38
SMILES,hcGAS inh,NPYLR7 ag,mcGAS inh
O=C(NC(c1ccccc1)c1ccsc1)C1CCN(CCCOc2ccc(F)cc2)CC1 (configuration not stated),-5,8,-2
CC1(C)CC(c2nccn2CCOc2ccccc2)CCO1 (configuration not stated),-5,2,nt
COC(=O)C1CN(C(=O)C2CCC(CNC(=O)OC(C)(C)C)CC2)CCC1=O (configuration not stated),-4,16,-8
Cc1ccc(Nc2nc3c([nH]2)c(=O)n(C)c(=O)n3C)cc1,-5,6,-11
O=C(Nc1ccc(Cl)cc1)N1CCSC12C(=O)N(Cc1ccc(F)cc1F)c1ccccc12 (configuration not stated),-2,-2,1
CCC(=O)Oc1ccc2c(c1)O/C(=C\c1ccco1)C2=O,17,-1,80*
O=C(NCCc1ccc(O)cc1)C1CCCN(Cc2ccco2)C1 (configuration not stated),0,-11,-4
CC(C)c1ccc(S(=O)(=O)N=C2C=C(Cl)C(=O)c3ccccc32)cc1,9,5,nt
COc1cc2c(cc1CN1CCn3nc(C(=O)N4CCCC4)cc3C1)OCO2,-3,nt,0
CC(C)N1CCc2c(sc(NC(=O)C3CC3)c2-c2nc3ccccc3s2)C1,45*,166*,32
CCOC(=O)Cc1cnc(C)[nH]c1=O,-3,4,-2
